About 83,000 compounds went through this panel and 20% of them were active in at least one assay; those are over-represented in the sample as a whole.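 In brief: 96-well plates, 48 h treatment, single concentration, percent growth endpoint.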 A number with no mark means an inactive call. Activity calls are given as the source filed them. Rule for the calls: active = growth percent below 10; inactive = the rest.

Some test systems named below: SR leukemia; RPMI-8226 leukemia; OVCAR-8 ovarian; OVCAR-5 ovarian; OVCAR-4 ovarian; SK-OV-3 ovarian; IGROV1 ovarian; OVCAR-3 ovarian; HS 578T breast; NCI/ADR-RES ovarian.
Assay in all cases: NCI-60 one-dose screen, 48 h (100 = growth as untreated, 0 = no growth, -100 = all killed)
Common to all, as to details: 10 µM unless noted

As for `O=[N+]([O-])c1cc(Br)c2cccc3c2c1CC3`, the growth is 93.3% with SR leukemia; 109% with RPMI-8226 leukemia; 97% with OVCAR-8 ovarian; 99.4% with OVCAR-5 ovarian; 104% in the assay on OVCAR-4 ovarian; 114% with SK-OV-3 ovarian. The growth is 111% in the assay on IGROV1 ovarian, 108% with OVCAR-3 ovarian, 130% in the assay with HS 578T breast and 114% in the assay on NCI/ADR-RES ovarian.
Regarding `COc1cc2c3c(c4c5ccccc5[nH]c4c2c(OC)c1OC)C(=O)N(CCN1CCOCC1)C3=O`, the growth in the assay with SR leukemia is 21.5%; in the assay on RPMI-8226 leukemia it was 39.5%; in the assay on OVCAR-8 ovarian, 31%; in the assay on OVCAR-5 ovarian, 99.7%; in the assay with OVCAR-4 ovarian, 70%; in the assay with SK-OV-3 ovarian, 83.2%. Also, the growth in the assay with IGROV1 ovarian was 53.9%; with OVCAR-3 ovarian it was 76.4%; in the assay with HS 578T breast it was 66.6%; in the assay on NCI/ADR-RES ovarian it was 45.8%.
Regarding `CC/C(=C\c1ccc(OC)cc1)C(=O)c1ccc(OC)cc1`, the growth with SR leukemia was 108%; with RPMI-8226 leukemia, 32.2%; in the assay with OVCAR-8 ovarian, 74%; with OVCAR-5 ovarian, 103%; in the assay with OVCAR-4 ovarian it was 77.2%; in the assay on SK-OV-3 ovarian, 106%. Also, the growth in the assay with IGROV1 ovarian is 67.2%; in the assay on OVCAR-3 ovarian, 211%; in the assay on HS 578T breast it was 99.9%; in the assay on NCI/ADR-RES ovarian, 86.7%.
Regarding `O=[N+]([O-])CC(c1ccccc1)c1c[nH]c2ccccc12` (stereo not given), the growth with SR leukemia is 20.2%; with RPMI-8226 leukemia, 50.7%; with OVCAR-8 ovarian it was 52.7%; in the assay with OVCAR-5 ovarian, 79.4%; with OVCAR-4 ovarian it was 91.5%; in the assay with SK-OV-3 ovarian, 96.3%. The growth is 53.7% in the assay on IGROV1 ovarian, 42.4% in the assay on OVCAR-3 ovarian, 64% in the assay with HS 578T breast and 26% in the assay with NCI/ADR-RES ovarian.
Take `COc1ccc(-c2[nH][nH]c(=O)c2-c2nc3ccccc3s2)cc1`: the growth in the assay on SR leukemia was 99.2%; in the assay on RPMI-8226 leukemia, 99.4%; in the assay with OVCAR-8 ovarian, 106%; with OVCAR-5 ovarian it was 105%; in the assay with OVCAR-4 ovarian, 109%; in the assay on SK-OV-3 ovarian, 106%. The growth in the assay on IGROV1 ovarian is 105%; in the assay with OVCAR-3 ovarian, 110%; in the assay on HS 578T breast, 107%; in the assay with NCI/ADR-RES ovarian, 97.7%.
For the molecule `COc1c(Cl)c2c(c(OC)c1OC)-c1ccc(SC)c(=O)cc1[C@@H](NC(=O)OCC(F)(F)F)CC2`, the growth with SR leukemia is -0.191% (active); in the assay on RPMI-8226 leukemia it was 2.59% (active); in the assay with OVCAR-8 ovarian it was 20%; in the assay on OVCAR-5 ovarian, 35%; with OVCAR-4 ovarian it was 39.6%; with SK-OV-3 ovarian, 48.2%. Besides, the growth in the assay on IGROV1 ovarian is 13.5%; with OVCAR-3 ovarian, -14.2% (active); in the assay on HS 578T breast, 12.1%; in the assay with NCI/ADR-RES ovarian, 14.6%.
Consider `C=C1C(=O)O[C@H]2[C@H]1CC/C(COC(=O)NCCc1c[nH]c3ccc(OC)cc13)=C\CC[C@@]1(C)O[C@@H]21`, for which the growth in the assay on SR leukemia was 11.6%; with RPMI-8226 leukemia, -18.4% (active); with OVCAR-8 ovarian, 20.4%; with OVCAR-5 ovarian, 51.8%; in the assay with OVCAR-4 ovarian it was -13.1% (active); in the assay on SK-OV-3 ovarian it was 118%. The growth was -5.2% (active) in the assay on IGROV1 ovarian, -74.3% (active) with OVCAR-3 ovarian, 79.9% with HS 578T breast and 83.5% in the assay on NCI/ADR-RES ovarian.
Consider `Cn1nc(CC#N)c2c(=N)n(N)cnc21`, for which the growth in the assay with SR leukemia is 93.4%; in the assay on RPMI-8226 leukemia it was 117%; in the assay with OVCAR-8 ovarian, 104%; in the assay on OVCAR-5 ovarian, 93.5%; with OVCAR-4 ovarian, 114%; in the assay on SK-OV-3 ovarian, 99.8%. In addition, the growth in the assay with IGROV1 ovarian was 103%; in the assay on OVCAR-3 ovarian, 112%; with HS 578T breast, 114%; in the assay with NCI/ADR-RES ovarian, 113%.
For `COc1ccc(C/C(C)=C(/c2ccc(OCCCN(C)C)cc2)c2ccc(OC(C)=O)cc2)cc1`, the growth in the assay with SR leukemia is 9.44% (active); in the assay with RPMI-8226 leukemia, 79.2%; in the assay on OVCAR-8 ovarian, 95.5%; with OVCAR-5 ovarian it was 85.7%; with OVCAR-4 ovarian it was 79.6%; in the assay with SK-OV-3 ovarian, 88%. Besides, the growth in the assay with IGROV1 ovarian is 58.4%; in the assay on OVCAR-3 ovarian, 91.1%; in the assay on HS 578T breast, 64.1%; in the assay with NCI/ADR-RES ovarian, 92.3%.
Consider `CCN(CC)c1ccc(/C=N/NC(=O)CSc2nc3ccccc3c(=O)n2CCc2ccc(S(N)(=O)=O)cc2)c(O)c1`, for which the growth in the assay on SR leukemia is 13.8%; in the assay on RPMI-8226 leukemia, -31.5% (active); in the assay on OVCAR-8 ovarian, 8.51% (active); in the assay with OVCAR-5 ovarian, 47.7%; in the assay with OVCAR-4 ovarian, 19.7%; with SK-OV-3 ovarian, 41.1%. Also, the growth was 13.7% in the assay on IGROV1 ovarian, 1.89% (active) in the assay with OVCAR-3 ovarian, 46.3% with HS 578T breast and 82.6% in the assay on NCI/ADR-RES ovarian.
On to `N#CC1=C(N)Oc2c(cnn2-c2ccc([N+](=O)[O-])cc2[N+](=O)[O-])C1c1ccccc1` (stereo not given), for which the growth in the assay on SR leukemia is 98.2%; with RPMI-8226 leukemia it was 92.5%; with OVCAR-8 ovarian, 101%; in the assay with OVCAR-5 ovarian it was 99.1%; with OVCAR-4 ovarian, 109%; in the assay on SK-OV-3 ovarian, 112%. Moreover, the growth in the assay on IGROV1 ovarian is 100%; in the assay on OVCAR-3 ovarian it was 112%; in the assay with HS 578T breast, 89%; with NCI/ADR-RES ovarian it was 101%.
Consider `CCCCCN1C=C/C(=C\C(=O)N(C)c2ccc(OC(F)(F)F)cc2)c2ccccc21`, for which the growth with SR leukemia was 100%; in the assay with RPMI-8226 leukemia it was 94.7%; with OVCAR-8 ovarian, 95.3%; in the assay with OVCAR-5 ovarian, 100%; in the assay with OVCAR-4 ovarian, 87.6%; with SK-OV-3 ovarian, 90.6%. The growth was 93.2% with IGROV1 ovarian, 105% in the assay with OVCAR-3 ovarian, 90.5% in the assay with HS 578T breast and 105% in the assay with NCI/ADR-RES ovarian.
For `COc1cccc(/C=N/NC(=O)c2cnn3c2NC(c2ccccc2)C3)c1Oc1ccccc1` (stereo not given), the growth with SR leukemia is 43.1%; with RPMI-8226 leukemia it was 100%; in the assay on OVCAR-8 ovarian it was 89%; in the assay on OVCAR-5 ovarian it was 97.4%; in the assay with OVCAR-4 ovarian, 98.9%; in the assay with SK-OV-3 ovarian, 90.8%. The growth with IGROV1 ovarian is 78.4%; in the assay with OVCAR-3 ovarian, 42%; with HS 578T breast it was 93.4%; with NCI/ADR-RES ovarian, 87.9%.

The values are drawn from PubChem BioAssay (NCI).
